According to PubChem BioAssay:
A number with no mark means an inactive call. The rule behind the calls is not given here.

These compounds were tested against Pantothenate synthetase (Mycobacterium tuberculosis (strain ATCC 25618 / H37Rv)) (UniProt P9WIL5) (assay: Coupled enzyme confirmation of inhibitors against recombinant Mtb PanC (AID 375;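 note: 0% = full reaction with vehicle and 100% = no enzyme background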)). Details: coupled enzyme assay; at 10 µM, stronger effect = higher value.
Chain of Pantothenate synthetase (Mycobacterium tuberculosis (strain ATCC 25618 / H37Rv)) (P9WIL5 whole entry, looked up): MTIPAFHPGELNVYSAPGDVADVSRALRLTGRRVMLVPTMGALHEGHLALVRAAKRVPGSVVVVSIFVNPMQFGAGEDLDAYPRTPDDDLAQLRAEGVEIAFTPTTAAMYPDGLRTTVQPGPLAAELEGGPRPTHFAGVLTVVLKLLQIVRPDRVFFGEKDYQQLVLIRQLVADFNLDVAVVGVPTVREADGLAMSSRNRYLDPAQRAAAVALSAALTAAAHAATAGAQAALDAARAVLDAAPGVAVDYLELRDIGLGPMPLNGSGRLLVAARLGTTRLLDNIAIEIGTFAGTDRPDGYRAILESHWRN

Structure (SMILES) | inhibition [%]
N=c1c(C(=O)NCc2ccc3c(c2)OCO3)cc2c(=O)n3ccccc3nc2n1Cc1cccnc1 | 2
O=C(NCc1ccco1)C1Cc2ccccc2CN1S(=O)(=O)c1ccccc1F (stereo not given) | 1
COc1ccc(C(=O)N(CCN2CCOCC2)CC(=O)NC2CCCC2)cc1OC | 1
CCOC(=O)C1=C(O)CCn2c1nc1ccccc12 | 2
COc1ccccc1NC(=O)C(O)C(O)C(=O)Nc1ccccc1OC (stereo not given) | 3
CSc1nc(C)cc(OCC(=O)N2CCOCC2)n1 | 0
Cc1cc(C(=O)OCC(=O)N2c3ccccc3CC2C)c(C)o1 (stereo not given) | 3
Cc1ccc(C)c(N(CC(=O)NCc2ccco2)C(=O)CCC(=O)Nc2ccccn2)c1 | 0
CS(=O)(=O)c1ccc2nc(NC(=O)C3C4C=CC(C4)C3C(=O)O)sc2c1 (stereo not given) | 1
CC(COc1ccccc1)NC(C)C(O)c1ccc(O)cc1 (stereo not given) | 0
CS(=O)(=O)N(CC(=O)N1CCN(c2cccc(Cl)c2)CC1)C1CCCCC1 | 0
CC(C)(C)C(=O)OCC1OC(n2cnc(C(N)=O)n2)C(O)C1O (stereo not given) | 3
CCn1c(=O)n(CC(=O)Nc2cc(OC)ccc2OC)c(=O)c2ccccc21 | 10
Cc1nn(Cc2ccccc2)c(C)c1NC(=O)c1cc(-c2ccco2)on1 | 3
CCOc1nc(-c2ccccc2)ccc1-c1noc(-c2cccnc2)n1 | 0
COC(=O)/C=c1\sc2ncnn2c1=O | 0
CCNC(=O)N(C(=O)NCC)n1c(C)nnc1C | 0
CN(C(=O)Cn1c(=O)n(CCCCC(=O)NC2CCCC2)c(=O)c2ccccc21)C1CCCCC1 | 0
O=C(Nc1ccc(Cl)cc1)C1CC=CCC1C(=O)OCC(F)(F)C(F)F (stereo not given) | 0
Cc1cccc(N(CC(=O)N2CCCC2)S(=O)(=O)c2ccccc2)c1C | 0

Structure (SMILES) | inhibition [%]
CC(C)(C)n1nc2c(c1NC(=O)COc1ccc(Cl)cc1)CSC2 | 0
COc1ccc(CCn2c(=N)c(C#N)cc3c(=O)n4ccccc4nc32)cc1 | 0
CC(C)NCC(O)COc1ccc(CC(N)=O)cc1 (stereo not given) | 0
Nc1nonc1-c1noc(CCCCCN2C(=O)c3ccccc3C2=O)n1 | 4
CCOc1ncccc1C(=O)OCC(=O)Nc1ncc(C(F)(F)F)cc1Cl | 1
CCOC(=O)C1C(=O)NC(SCC(=O)Nc2nccs2)=C(C#N)C1c1ccccc1OCC (stereo not given) | 0
Cc1ccc2oc(=O)c3cnn(CC(=O)N4CCCc5ccccc54)c3c2c1 | 1
CCN(CC)c1ccc2c(c1)C(=O)N(C)C2=O | 7
Cc1cc(C)n(-c2nc3sc4c(c3c3nnc(SC(C)C)n23)CC(C)(C)OC4)n1 | 0
c1cnn(-c2cc(N3CCOCC3)ncn2)c1 | 0
CCCCP(=O)(CCCC)Cc1ccccc1O | 0
c1ccc(Cn2nnnc2CN2CCCC2)cc1 | 0
Cc1ccc(NC2c3ncccc3C(=O)N2C2CCCCC2)cc1C (stereo not given) | 0
COc1ccc(OC)c(NC(=O)c2nnn(Cc3ccc(Br)cc3F)c2N)c1 | 0
CCN1CCCC1CNC(=O)CS(=O)(=O)Cc1nc(-c2ccccc2C)oc1C (stereo not given) | 0
COc1ccc(N=C2C(=O)Nc3ccccc32)cc1 | 0
CCCS(=O)(=O)N1CCC(C(=O)NCCN2CCCC2)CC1 | 0
C=CCOc1ccc(C2C(C(=O)c3ccco3)=C(O)C(=O)N2Cc2cccnc2)cc1 (stereo not given) | 0
Cc1ccc(-c2nnc(-c3cccc(Br)c3)o2)cc1 | 0
CC1CCN(CCC(=O)Nc2ccc(Br)cc2)CC1 | 0
